Here are results for 5 compounds from PubChem BioAssay (EPA / NIEHS).

In experiment [1] the target is Nuclear receptor subfamily 1 group I member 3 (Homo sapiens) (UniProt Q14994). The experiment in a line: ATG_CAR_TRANS: Attagene TRANS-FACTORIAL HepG2 Assay for human Constitutive Androstane Receptor (CAR) (AID 2282969).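 Note: activators raise reporter mRNA above DMSO so AC50 marks induction.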 As to conditions: HepG2 Attagene TRANS-FACTORIAL CAR reporter. The method, boiled down:
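Readout is reporter mRNA induction, quantified by fluorescent primer extension and capillary electrophoresis after RT-PCR. Cells were HepG2 transiently carrying chimeric NR-Gal4 constructs with GAL4-UAS reporters, treated for 24 h; activity scored upward from DMSO.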

The target in experiment [2] is Estrogen receptor (Homo sapiens) (UniProt P03372). The experiment in a line: ATG_ERa_TRANS: Attagene TRANS-FACTORIAL HepG2 Assay for human Estrogen Receptor alpha (ERa) (AID 2282970). The settings on record: HepG2 Attagene TRANS ERa GAL4 reporter, mRNA. The essentials:
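HepG2 cells transiently transfected with multiplexed GAL4-UAS reporter units; ERa activity read via exogenous chimeric NR-Gal4 protein. After 24 hour compound exposure, reporter mRNA measured by RT-PCR with 6-FAM labelling and capillary electrophoresis; gain-of-signal fitted relative to DMSO.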

Experiment [3] has as its target X-box-binding protein 1 (Homo sapiens) (UniProt P17861). The experiment can be described thus: ATG_Xbp1_CIS: Attagene CIS-FACTORIAL HepG2 Assay for human X-box Binding Protein 1 (XBP1) (AID 2282972; active = hit-call score of the fitted dose curve at least 0.9, where 1 is the maximum; inactive = score below 0.9). The settings on record: HepG2 XBP1 cis-element reporter, Attagene multiplex; actives raise or lower the signal. The essentials:
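HepG2 cells transiently transfected with multiple cis-element reporter units report endogenous TF activity; 24 h exposure, then reporter mRNA measured by RT-PCR, 6-FAM labelling, HpaI digestion and capillary electrophoresis. Bidirectional fitting versus DMSO.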

For experiment [4], the target named is Bile acid receptor (Homo sapiens) (UniProt Q96RI1). The experiment can be described thus: ATG_FXR_TRANS: Attagene TRANS-FACTORIAL HepG2 Assay for Farnesoid X Receptor (FXR) (AID 2282979).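 Note: hits raise reporter mRNA above DMSO so AC50 marks FXR activation.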 The settings on record: HepG2 Attagene TRANS FXR-GAL4 reporter transcription. The essentials: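 HepG2 cells transiently transfected with reporter constructs in which a chimeric FXR-GAL4 protein drives a GAL4-UAS reporter; 24 h compound exposure. Reporter mRNA measured by RT-PCR, FAM labelling, HpaI digestion and capillary electrophoresis; gain-of-signal versus DMSO.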

In experiment [5] the target is Oxysterols receptor LXR-alpha (Homo sapiens) (UniProt Q13133). The experiment in a line: ATG_LXRa_TRANS: Attagene TRANS-FACTORIAL HepG2 Assay for human Liver X Receptor alpha (LXRa) (AID 2282980). As to conditions: HepG2 Attagene TRANS reporter, LXRa transactivation. The essentials:
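HepG2 cells were transiently transfected with multiplexed reporter units driven by chimeric LXRa–GAL4 fusion proteins, then dosed for 24 h. Reporter mRNA was quantified by RT-PCR, fluorescent labelling and capillary electrophoresis; gain of signal fitted against DMSO baseline.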

In experiment [6] the target is Oxysterols receptor LXR-beta (Homo sapiens) (UniProt P55055). The experiment in a line: ATG_LXRb_TRANS: Attagene TRANS-FACTORIAL HepG2 Assay for human Liver X Receptor beta (LXRb) (AID 2282981). The settings on record: HepG2 Attagene TRANS GAL4-LXRb reporter, mRNA. The essentials:
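Transient transfection HepG2 (multiplexed RTUs, GAL4-UAS); NR-Gal4 chimera; 24 h exposure; RNA → RT-PCR → 6-FAM primer extension → HpaI → CE; increase vs DMSO.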

The nature of experiment [7]: ATG_M_06_TRANS: Attagene TRANS-FACTORIAL HepG2 Assay for M06 Transcription Factor (Internal Marker) (AID 2282983). As to conditions: HepG2 Attagene TRANS M06 internal marker reporter. The method, boiled down: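 HepG2 cells transiently transfected with multiplexed GAL4-UAS reporter transcription units; after 24 h compound exposure, reporter mRNA measured by RT-PCR, FAM-labelled primer extension, HpaI digestion and capillary electrophoresis. Gain-of-signal fitted versus DMSO baseline; background control readout.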

Experiment [8] deals with Transcriptional activator Myb (Homo sapiens) (UniProt P10242). The experiment in a line: ATG_Myb_CIS: Attagene CIS-FACTORIAL HepG2 Assay for human Myeloblastosis (Myb) Proto-Oncogene Transcription Factor (AID 2282986; active = hit-call score of the fitted dose curve at least 0.9, where 1 is the maximum; inactive = score below 0.9). The settings on record: HepG2 Attagene CIS-FACTORIAL Myb reporter transcription; actives raise or lower the signal. The method, boiled down:
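Reporter transcript levels, quantified by fluorescent RT-PCR and capillary electrophoresis, serve as the read-out. Transfected HepG2 cells carrying cis-promoter reporter units are dosed for 24 hours, and curves are fitted bidirectionally against DMSO controls.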

The target of experiment [9] is Nuclear respiratory factor 1 (Homo sapiens) (UniProt Q16656). The experiment in a line: ATG_NRF1_CIS: Attagene CIS-FACTORIAL HepG2 Assay for human Nuclear Respiratory Factor 1 (NRF1) Orphan Gene (AID 2282987; active = hit-call score of the fitted dose curve at least 0.9, where 1 is the maximum; inactive = score below 0.9). The settings on record: HepG2 NRF1 cis-element reporter, Attagene multiplex; actives raise or lower the signal. The essentials:
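Multiplexed cis-reporter assay, HepG2 cells, 24 h treatment. Total RNA → oligo(dT) RT → PCR with reporter-specific primers → 6-FAM primer extension → HpaI cut → CE. Bidirectional fit vs DMSO.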

Experiment [10] can be described thus: ATG_NFI_CIS: Attagene CIS-FACTORIAL HepG2 Assay for human Nuclear Factor I (NFI) (AID 2282989; active = hit-call score of the fitted dose curve at least 0.9, where 1 is the maximum; inactive = score below 0.9). The settings on record: HepG2 cis-regulatory reporter, NFI response element transcription; actives raise or lower the signal. The method, boiled down: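 Reporter transcripts were measured by RT-PCR with fluorescent primer extension and capillary electrophoresis 24 h post-treatment. HepG2 cells carried transiently transfected cis-regulated reporter constructs reporting endogenous factor activity; gain or loss fitted against DMSO baseline.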

Experiment [11] has as its target Myc proto-oncogene protein (Homo sapiens) (UniProt P01106). The experiment can be described thus: ATG_Myc_CIS: Attagene CIS-FACTORIAL HepG2 Assay for human Myelocytomatosis (Myc) Proto-Oncogene Transcription Factor (AID 2282990; active = hit-call score of the fitted dose curve at least 0.9, where 1 is the maximum; inactive = score below 0.9). The settings on record: HepG2, Attagene cis-reporter transcription factor activity; actives raise or lower the signal. The essentials:
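HepG2, transient MRTU transfection (cis promoters, endogenous TFs); 24 h dosing; TriZol RNA → oligo(dT) RT → PCR → 6-FAM primer extension → HpaI cut → CE. Bidirectional fit vs DMSO.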

For experiment [12], the target named is Glucocorticoid receptor (Homo sapiens) (UniProt P04150). The experiment in a line: ATG_GR_TRANS: Attagene TRANS-FACTORIAL HepG2 Assay for human Glucocorticoid Receptor (GR) (AID 2282978).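 Note: activators score as hits since higher reporter transcript over DMSO is fitted.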 The settings on record: HepG2 Attagene TRANS GR reporter, mRNA transcription. The method, boiled down: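 Fluorescent capillary-electrophoresis quantitation of reporter mRNA is the readout, taken 24 h after dosing human HepG2 cells carrying transiently transfected GAL4-UAS reporter units activated by chimeric NR-GAL4 fusions; activity scored as induction over DMSO.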

The nature of experiment [13]: ATG_M_19_TRANS: Attagene TRANS-FACTORIAL HepG2 Assay for M19 Transcription Factor (Internal Marker) (AID 2282974). The settings on record: HepG2 Attagene TRANS-FACTORIAL M19 internal marker reporter. The essentials:
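Fluorescence of 6-FAM-labelled reporter cDNA fragments, separated by capillary electrophoresis, served as the readout. These derived from HepG2 cells carrying transfected GAL4-UAS reporter units after 24 h dosing, with DMSO as negative control.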

The target in experiment [14] is Hepatocyte nuclear factor 4-alpha (Homo sapiens) (UniProt P41235). The experiment in a line: ATG_HNF4a_TRANS: Attagene TRANS-FACTORIAL HepG2 Assay for human Hepatocyte Nuclear Factor 4 alpha (HNF4a) (AID 2282982). As to conditions: HepG2 HNF4a transactivation reporter, mRNA readout. The essentials: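 Readout is fluorescent reporter-transcript fragments resolved by capillary electrophoresis after RT-PCR from HepG2 cells dosed for 24 h. Cells carried transfected GAL4-UAS reporter constructs measuring exogenous NR-GAL4 chimera activity; DMSO served as baseline.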

A short description of experiment [15]: ATG_M_32_TRANS: Attagene TRANS-FACTORIAL HepG2 Assay for M32 Transcription Factor (Internal Marker) (AID 2282984). As to conditions: HepG2 Attagene TRANS M32 internal marker reporter. The essentials:
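Measures reporter mRNA induction in human HepG2 liver cells after 24 h chemical treatment. Transcripts from transiently transfected GAL4-UAS reporter units are amplified, fluorescently labelled and sized by capillary electrophoresis; gain of signal relative to DMSO.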

In experiment [16] the target is Nuclear receptor subfamily 4 group A member 2 (Homo sapiens) (UniProt P43354). The experiment in a line: ATG_NURR1_TRANS: Attagene TRANS-FACTORIAL HepG2 Assay for human Nuclear Receptor Related Protein 1 (NURR1) (AID 2282985). As to conditions: HepG2 Attagene TRANS reporter, mRNA readout. The essentials:
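Transient transfection of HepG2, human liver cells, with multiple GAL4-UAS reporter transcription units. Cells dosed 24 h, RNA isolated, reverse-transcribed, PCR-amplified, FAM-labelled, HpaI-digested, sized by capillary electrophoresis. DMSO served as negative control.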

A short description of experiment [17]: ATG_GAL4_TRANS: Attagene TRANS-FACTORIAL HepG2 Assay for GAL4 (Internal Marker) (AID 2282976). The settings on record: HepG2 Attagene TRANS GAL4 internal marker reporter. The method, boiled down:
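HepG2 cells transiently transfected with multiplexed GAL4-UAS reporter constructs were dosed for 24 h. Reporter mRNA was measured by RT-PCR, 6-FAM primer extension, HpaI digestion and capillary electrophoresis, and gain of signal was fitted relative to DMSO.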

In experiment [18] the target is Estrogen-related receptor gamma (Homo sapiens) (UniProt P62508). The experiment can be described thus: ATG_ERRg_TRANS: Attagene TRANS-FACTORIAL HepG2 Assay for human Estrogen-Related Receptor gamma (ERRg) (AID 2282977).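 Note: hits increase reporter signal over DMSO so potencies reflect activators.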 The settings on record: HepG2 Attagene TRANS reporter, ERRg transactivation. The method, boiled down:
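HepG2 cells transiently transfected with multiplexed GAL4-UAS reporter units driven by chimeric NR-Gal4 proteins; 24 h exposure. Reporter mRNA quantified by RT-PCR, fluorescent labelling, HpaI digestion and capillary electrophoresis; gain of signal vs DMSO.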

Results filed as inconclusive are left out. Active and inactive are the calls of the source. Rule for the calls, unless noted: active = hit-call score of the fitted dose curve at least 0.9, where 1 is the maximum; inconclusive = response in the unintended direction; inactive = score below 0.9.

Chain of Nuclear respiratory factor 1 (Homo sapiens) (Q16656 whole entry, looked up): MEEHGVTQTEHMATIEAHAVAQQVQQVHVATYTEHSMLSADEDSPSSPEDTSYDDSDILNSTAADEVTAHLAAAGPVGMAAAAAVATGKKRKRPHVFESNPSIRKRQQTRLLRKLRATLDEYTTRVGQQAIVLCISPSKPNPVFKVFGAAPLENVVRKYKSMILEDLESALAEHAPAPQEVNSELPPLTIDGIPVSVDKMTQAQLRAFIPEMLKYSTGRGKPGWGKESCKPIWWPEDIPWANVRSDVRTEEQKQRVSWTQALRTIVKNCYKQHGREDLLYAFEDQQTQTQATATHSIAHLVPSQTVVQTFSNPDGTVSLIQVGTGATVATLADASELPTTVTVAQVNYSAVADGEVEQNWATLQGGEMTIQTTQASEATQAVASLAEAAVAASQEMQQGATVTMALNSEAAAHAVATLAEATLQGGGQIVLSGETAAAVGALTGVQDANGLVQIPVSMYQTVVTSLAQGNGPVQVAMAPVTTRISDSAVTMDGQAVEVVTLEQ
Chain of X-box-binding protein 1 (Homo sapiens) (P17861 whole entry, looked up): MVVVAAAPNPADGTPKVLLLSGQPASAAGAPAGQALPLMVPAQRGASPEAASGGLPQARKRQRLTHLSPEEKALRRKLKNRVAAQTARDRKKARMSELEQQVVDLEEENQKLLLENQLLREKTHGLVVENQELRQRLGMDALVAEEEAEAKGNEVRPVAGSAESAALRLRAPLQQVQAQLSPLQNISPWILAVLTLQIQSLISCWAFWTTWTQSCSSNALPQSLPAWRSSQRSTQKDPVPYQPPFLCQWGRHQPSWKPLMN
Chain of Myc proto-oncogene protein (Homo sapiens) (P01106 whole entry, looked up): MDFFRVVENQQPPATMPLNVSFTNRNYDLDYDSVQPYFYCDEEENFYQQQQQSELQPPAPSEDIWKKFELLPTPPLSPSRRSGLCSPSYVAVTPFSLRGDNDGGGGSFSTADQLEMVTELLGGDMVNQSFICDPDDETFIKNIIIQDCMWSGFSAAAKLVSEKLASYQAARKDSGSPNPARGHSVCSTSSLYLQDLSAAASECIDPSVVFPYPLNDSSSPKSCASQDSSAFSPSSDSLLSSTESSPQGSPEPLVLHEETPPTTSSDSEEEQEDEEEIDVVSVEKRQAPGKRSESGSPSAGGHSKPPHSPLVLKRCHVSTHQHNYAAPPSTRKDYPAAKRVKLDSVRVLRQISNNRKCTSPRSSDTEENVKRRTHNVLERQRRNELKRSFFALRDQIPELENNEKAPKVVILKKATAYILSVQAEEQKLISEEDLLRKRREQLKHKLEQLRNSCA
Chain of Nuclear receptor subfamily 1 group I member 3 (Homo sapiens) (Q14994 whole entry, looked up, the tested form may be a part): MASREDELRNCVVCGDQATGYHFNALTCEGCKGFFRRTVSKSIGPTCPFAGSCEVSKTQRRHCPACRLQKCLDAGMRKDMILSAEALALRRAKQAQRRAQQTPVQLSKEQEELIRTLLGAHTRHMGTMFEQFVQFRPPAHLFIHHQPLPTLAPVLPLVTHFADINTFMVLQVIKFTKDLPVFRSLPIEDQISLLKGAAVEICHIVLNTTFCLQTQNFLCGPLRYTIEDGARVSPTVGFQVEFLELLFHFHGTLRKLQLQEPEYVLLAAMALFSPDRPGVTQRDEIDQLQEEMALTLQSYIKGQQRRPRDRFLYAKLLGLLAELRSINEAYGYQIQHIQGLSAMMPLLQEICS
Chain of Transcriptional activator Myb (Homo sapiens) (P10242 whole entry, looked up): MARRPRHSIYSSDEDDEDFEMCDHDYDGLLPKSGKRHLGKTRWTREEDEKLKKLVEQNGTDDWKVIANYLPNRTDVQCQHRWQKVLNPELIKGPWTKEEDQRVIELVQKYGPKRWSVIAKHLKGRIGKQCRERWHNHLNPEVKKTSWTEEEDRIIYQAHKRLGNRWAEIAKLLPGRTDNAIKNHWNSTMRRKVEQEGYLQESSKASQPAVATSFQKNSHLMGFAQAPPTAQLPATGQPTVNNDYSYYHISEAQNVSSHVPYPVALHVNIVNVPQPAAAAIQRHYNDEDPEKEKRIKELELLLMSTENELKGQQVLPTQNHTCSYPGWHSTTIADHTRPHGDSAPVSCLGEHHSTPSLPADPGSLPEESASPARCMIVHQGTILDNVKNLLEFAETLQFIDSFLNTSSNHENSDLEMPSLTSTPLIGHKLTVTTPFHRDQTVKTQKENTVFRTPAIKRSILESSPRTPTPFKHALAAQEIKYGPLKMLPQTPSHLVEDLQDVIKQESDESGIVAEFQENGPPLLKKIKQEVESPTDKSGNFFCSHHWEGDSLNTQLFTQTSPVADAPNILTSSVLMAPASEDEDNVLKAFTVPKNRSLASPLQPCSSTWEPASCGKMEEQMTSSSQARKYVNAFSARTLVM
Chain of Bile acid receptor (Homo sapiens) (Q96RI1 whole entry, looked up, the tested form may be a part): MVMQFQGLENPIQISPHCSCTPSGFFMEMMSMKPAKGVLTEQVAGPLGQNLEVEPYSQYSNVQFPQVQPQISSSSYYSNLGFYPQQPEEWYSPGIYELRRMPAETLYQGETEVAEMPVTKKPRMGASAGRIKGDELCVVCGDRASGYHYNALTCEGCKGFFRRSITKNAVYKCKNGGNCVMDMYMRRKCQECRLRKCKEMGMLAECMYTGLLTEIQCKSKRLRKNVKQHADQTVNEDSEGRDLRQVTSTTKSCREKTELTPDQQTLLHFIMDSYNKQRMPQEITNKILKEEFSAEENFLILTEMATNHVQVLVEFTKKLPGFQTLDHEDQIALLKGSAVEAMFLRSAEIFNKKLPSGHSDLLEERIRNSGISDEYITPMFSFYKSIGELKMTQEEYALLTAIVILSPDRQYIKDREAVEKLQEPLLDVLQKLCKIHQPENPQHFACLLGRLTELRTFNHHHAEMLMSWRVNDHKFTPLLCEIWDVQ
Chain of Oxysterols receptor LXR-beta (Homo sapiens) (P55055 whole entry, looked up, the tested form may be a part): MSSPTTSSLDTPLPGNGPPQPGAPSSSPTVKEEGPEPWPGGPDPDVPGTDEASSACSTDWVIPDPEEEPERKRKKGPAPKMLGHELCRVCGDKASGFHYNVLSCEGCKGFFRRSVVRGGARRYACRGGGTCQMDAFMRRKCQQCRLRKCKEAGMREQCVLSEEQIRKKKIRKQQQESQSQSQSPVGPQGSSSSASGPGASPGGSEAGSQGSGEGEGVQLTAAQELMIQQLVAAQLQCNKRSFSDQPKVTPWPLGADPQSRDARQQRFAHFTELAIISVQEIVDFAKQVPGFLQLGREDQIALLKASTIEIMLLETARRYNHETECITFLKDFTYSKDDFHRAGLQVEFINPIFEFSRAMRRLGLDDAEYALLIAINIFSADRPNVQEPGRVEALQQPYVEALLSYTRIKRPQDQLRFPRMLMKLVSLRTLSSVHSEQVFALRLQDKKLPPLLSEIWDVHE
Chain of Estrogen receptor (Homo sapiens) (P03372 whole entry, looked up, the tested form may be a part): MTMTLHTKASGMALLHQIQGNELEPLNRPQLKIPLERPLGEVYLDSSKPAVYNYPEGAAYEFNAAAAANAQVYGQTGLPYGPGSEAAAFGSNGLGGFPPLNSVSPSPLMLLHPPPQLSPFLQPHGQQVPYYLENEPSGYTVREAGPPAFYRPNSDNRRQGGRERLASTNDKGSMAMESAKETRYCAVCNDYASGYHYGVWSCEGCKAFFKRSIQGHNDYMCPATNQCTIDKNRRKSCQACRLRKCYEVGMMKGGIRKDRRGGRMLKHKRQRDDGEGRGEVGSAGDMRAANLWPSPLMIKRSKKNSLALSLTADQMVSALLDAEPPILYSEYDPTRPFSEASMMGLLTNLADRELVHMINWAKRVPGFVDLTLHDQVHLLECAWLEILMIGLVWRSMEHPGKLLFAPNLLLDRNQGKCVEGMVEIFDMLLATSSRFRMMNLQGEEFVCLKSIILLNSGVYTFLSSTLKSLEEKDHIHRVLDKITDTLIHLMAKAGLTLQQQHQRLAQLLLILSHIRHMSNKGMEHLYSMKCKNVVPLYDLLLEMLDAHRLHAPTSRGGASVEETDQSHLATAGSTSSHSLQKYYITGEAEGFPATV
Chain of Glucocorticoid receptor (Homo sapiens) (P04150 whole entry, looked up, the tested form may be a part): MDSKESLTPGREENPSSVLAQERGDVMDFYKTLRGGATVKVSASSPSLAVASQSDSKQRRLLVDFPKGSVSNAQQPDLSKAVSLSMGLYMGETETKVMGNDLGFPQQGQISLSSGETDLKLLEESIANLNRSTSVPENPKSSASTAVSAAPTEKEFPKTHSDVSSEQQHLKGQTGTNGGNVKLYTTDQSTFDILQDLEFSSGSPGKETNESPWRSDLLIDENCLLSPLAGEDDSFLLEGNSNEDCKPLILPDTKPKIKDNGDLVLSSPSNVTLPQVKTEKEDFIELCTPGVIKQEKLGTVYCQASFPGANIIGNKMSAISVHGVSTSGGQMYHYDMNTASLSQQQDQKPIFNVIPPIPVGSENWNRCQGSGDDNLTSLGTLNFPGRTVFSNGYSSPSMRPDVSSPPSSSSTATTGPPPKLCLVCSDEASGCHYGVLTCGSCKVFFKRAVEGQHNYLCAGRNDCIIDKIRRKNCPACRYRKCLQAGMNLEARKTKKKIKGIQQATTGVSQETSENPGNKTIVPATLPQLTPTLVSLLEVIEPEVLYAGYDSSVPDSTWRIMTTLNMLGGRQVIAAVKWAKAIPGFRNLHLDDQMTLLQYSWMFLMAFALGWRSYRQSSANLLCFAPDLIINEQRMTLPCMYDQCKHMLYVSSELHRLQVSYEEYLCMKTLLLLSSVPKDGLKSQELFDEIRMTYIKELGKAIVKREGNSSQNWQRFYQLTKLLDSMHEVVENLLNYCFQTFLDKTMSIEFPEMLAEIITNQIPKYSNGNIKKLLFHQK
Chain of Oxysterols receptor LXR-alpha (Homo sapiens) (Q13133 whole entry, looked up, the tested form may be a part): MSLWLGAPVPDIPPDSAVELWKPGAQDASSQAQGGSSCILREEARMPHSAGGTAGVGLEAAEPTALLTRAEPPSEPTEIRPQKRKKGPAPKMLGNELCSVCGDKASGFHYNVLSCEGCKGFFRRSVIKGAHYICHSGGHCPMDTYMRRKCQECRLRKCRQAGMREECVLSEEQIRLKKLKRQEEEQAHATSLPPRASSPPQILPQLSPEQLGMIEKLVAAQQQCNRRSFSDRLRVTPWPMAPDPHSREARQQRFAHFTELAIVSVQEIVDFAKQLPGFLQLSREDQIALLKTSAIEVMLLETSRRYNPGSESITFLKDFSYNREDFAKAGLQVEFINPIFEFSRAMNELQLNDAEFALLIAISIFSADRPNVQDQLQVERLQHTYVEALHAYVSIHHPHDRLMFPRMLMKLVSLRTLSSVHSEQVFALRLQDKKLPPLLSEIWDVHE

Turning to `C1CCC(C2CCCCC2)CC1`, the outcome in experiment [1], in [3], in [4], in experiment [5], in [6] and in experiment [7] was inactive. The call in experiment [8], in experiment [9], in experiment [10] and in [11] was inactive. Further, the AC50 in experiment [2] was 27.9 µM (active).

As for `O=S1OC[C@@H]2[C@H](CO1)[C@]1(Cl)C(Cl)=C(Cl)[C@@]2(Cl)C1(Cl)Cl` (stereo not given in full), the call in experiment [1], in [12], in experiment [4], in [7], in [8] and in experiment [9] was inactive. The outcome in experiment [10] and in [11] was inactive. For the same compound, the AC50 in experiment [2] was 3.77 µM (active); in experiment [3] it was 100 µM (active).

As for `C[C@@H]1O[C@@H](O[C@H]2C[C@@H](O)[C@]3(CO)[C@H]4[C@H](O)C[C@]5(C)[C@@H](C6=CC(=O)OC6)CC[C@]5(O)[C@@H]4CC[C@]3(O)C2)[C@H](O)[C@H](O)[C@H]1O`, the result in experiment [1], in experiment [13], in experiment [4], in experiment [14], in experiment [7] and in [9] was inactive. Further, the outcome in experiment [11] was inactive. Moreover, the AC50 in experiment [3] was 0.628 µM (active); in experiment [8], 0.328 µM (active); in experiment [10], 0.645 µM (active).

With `CC(C)(C)c1ccccc1O`, the compound was called inactive in experiment [1], in experiment [13], in experiment [12], in [6], in [15] and in [8]. In addition, the outcome in experiment [11] was inactive. Also, the AC50 in experiment [3] is 165 µM (active); in [16] it was 63.4 µM (active); in [9], 100 µM (active); in [10] it was 100 µM (active).

`CCOC(=O)C(SP(=S)(OC)OC)c1ccccc1` (stereo not given): the compound was classed as inactive in experiment [1], in [3], in experiment [13], in experiment [17], in experiment [18] and in experiment [5]. Moreover, the outcome in experiment [6], in experiment [15], in [16], in [8], in experiment [10] and in [11] was inactive. Further, the AC50 in experiment [4] was 30.7 µM (active).

A word on the AC50: it is the midpoint of the concentration-response curve, whichever way the signal moves.
